The values that follow come from the supplement of paper PMC4022240.

± gives the standard deviation.

The first assay deals with T1, HaloTag-ATRX ADD domain (163-292).
T1 chain: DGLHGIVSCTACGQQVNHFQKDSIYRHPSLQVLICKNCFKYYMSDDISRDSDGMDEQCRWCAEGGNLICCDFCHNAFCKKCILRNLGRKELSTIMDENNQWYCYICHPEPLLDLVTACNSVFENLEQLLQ
The assay can be described thus: peptide microarray binding signal (635 nm), min-max normalized on array (fraction of array maximum); higher = stronger binding. The settings on record: peptide region: Unmod H1 variant; binder concentration: 50 nM. The gist of the method:
(§1)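 Binding signal is the mean intensity of triplicate spots, min-max scaled within each library. Histone 13-mer peptide–cellulose conjugates were spotted in triplicate on nitrocellulose with a Cy3 tracer and blocked overnight at 4°C. Probing lasted 1 h at 4°C, either with biotin-labelled HaloTag reader fusions (10 nM to 1 μM) and streptavidin-Alexa Fluor 647 or with rabbit histone antibodies (1:10,000 to 1:2,000) and anti-rabbit Alexa 647. An Axon GenePix 4000B read signal at 635 nm and misprints at 532 nm.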
With TPKKASKPKKAAS [Unmod H1 variant T P K K A S K P K K A A S], the “peptide microarray binding signal” value amounted to 0.0118 ± 0.00065.

Take KKAKKPKTVKAKP [Unmod H1 variant K K A K K P K T V K A K P]: the “peptide microarray binding signal” value amounted to 0.0134 ± 0.00092.

Take DSQIKLSIKRLVT [Unmod H1 variant D S Q I K L S I K R L V T]: the “peptide microarray binding signal” value was 0.0155 ± 0.00047.

Regarding RLVTTGVLKQTKG [Unmod H1 variant R L V T T G V L K Q T K G], the “peptide microarray binding signal” value was 0.0191 ± 0.00044.

As for PKKAPVKPKAKSS [Unmod H1 variant P K K A P V K P K A K S S], the “peptide microarray binding signal” value stood at 0.0131 ± 0.00065.

The assay is the same for the next values; noted with them: peptide region: Unmod H1 variant; binder concentration: 500 nM.
For TPKKASKPKKAAS [Unmod H1 variant T P K K A S K P K K A A S], the “peptide microarray binding signal” value came out at 0.00967 ± 0.00036.

As to KKAKKPKTVKAKP [Unmod H1 variant K K A K K P K T V K A K P], the “peptide microarray binding signal” value amounted to 0.00981 ± 0.00033.

Consider DSQIKLSIKRLVT [Unmod H1 variant D S Q I K L S I K R L V T], for which the “peptide microarray binding signal” value amounted to 0.0281 ± 0.00085.

Turning to RLVTTGVLKQTKG [Unmod H1 variant R L V T T G V L K Q T K G], the “peptide microarray binding signal” value was found to be 0.035 ± 0.0031.

Regarding PKKAPVKPKAKSS [Unmod H1 variant P K K A P V K P K A K S S], the “peptide microarray binding signal” value is 0.0107 ± 0.00047.

A further assay deals with HaloTag-ING2 PHD (mouse Ing2 200-280). The assay is described as above. The settings on record: peptide region: Unmod H1 variant; binder concentration: 10 nM. In short, it runs like this:
as §1
On to TPKKASKPKKAAS [Unmod H1 variant T P K K A S K P K K A A S], for which the “peptide microarray binding signal” value came out at 0.00167 ± 1.7e-05.

In the case of KKAKKPKTVKAKP [Unmod H1 variant K K A K K P K T V K A K P], the “peptide microarray binding signal” value is 0.00215 ± 4.5e-05.

Turning to DSQIKLSIKRLVT [Unmod H1 variant D S Q I K L S I K R L V T], the “peptide microarray binding signal” value amounted to 0.003819 ± 3.5e-05.

In the case of RLVTTGVLKQTKG [Unmod H1 variant R L V T T G V L K Q T K G], the “peptide microarray binding signal” value came out at 0.0205 ± 0.0038.

Consider PKKAPVKPKAKSS [Unmod H1 variant P K K A P V K P K A K S S], for which the “peptide microarray binding signal” value came to 0.00245 ± 0.0001.

Still in this assay, the particulars now being: peptide region: Unmod H1 variant; binder concentration: 100 nM.
For TPKKASKPKKAAS [Unmod H1 variant T P K K A S K P K K A A S], the “peptide microarray binding signal” value came out at 0.00489 ± 0.00044.

KKAKKPKTVKAKP [Unmod H1 variant K K A K K P K T V K A K P]: the “peptide microarray binding signal” value was determined as 0.00645 ± 0.00057.

For the molecule DSQIKLSIKRLVT [Unmod H1 variant D S Q I K L S I K R L V T], the “peptide microarray binding signal” value was found to be 0.00801 ± 0.00074.

As to RLVTTGVLKQTKG [Unmod H1 variant R L V T T G V L K Q T K G], the “peptide microarray binding signal” value turned out to be 0.0395 ± 0.0068.

As for PKKAPVKPKAKSS [Unmod H1 variant P K K A P V K P K A K S S], the “peptide microarray binding signal” value is 0.00496 ± 0.0015.

Another assay has as its target anti-H3K4me3 antibody ab8580. Described as above. The following applies: peptide region: Unmod H1 variant; binder concentration: 1:2,000 dilution. The gist of the method:
as §1
With TPKKASKPKKAAS [Unmod H1 variant T P K K A S K P K K A A S], the “peptide microarray binding signal” value was found to be 0.000698 ± 3.6e-05.

For KKAKKPKTVKAKP [Unmod H1 variant K K A K K P K T V K A K P], the “peptide microarray binding signal” value worked out at 0.000642 ± 1.6e-05.

On to DSQIKLSIKRLVT [Unmod H1 variant D S Q I K L S I K R L V T], for which the “peptide microarray binding signal” value amounted to 0.000623 ± 3.1e-05.

Regarding RLVTTGVLKQTKG [Unmod H1 variant R L V T T G V L K Q T K G], the “peptide microarray binding signal” value stood at 0.00321 ± 0.00047.

As for PKKAPVKPKAKSS [Unmod H1 variant P K K A P V K P K A K S S], the “peptide microarray binding signal” value was 0.00034 ± 2.1e-05.

The same assay, now with this note: peptide region: Unmod H1 variant; binder concentration: 1:10,000 dilution.
Turning to TPKKASKPKKAAS [Unmod H1 variant T P K K A S K P K K A A S], the “peptide microarray binding signal” value was found to be 0.000571.

Regarding KKAKKPKTVKAKP [Unmod H1 variant K K A K K P K T V K A K P], the “peptide microarray binding signal” value was determined as 0.000628 ± 6.7e-06.

For DSQIKLSIKRLVT [Unmod H1 variant D S Q I K L S I K R L V T], the “peptide microarray binding signal” value is 0.00137 ± 1.3e-05.

RLVTTGVLKQTKG [Unmod H1 variant R L V T T G V L K Q T K G]: the “peptide microarray binding signal” value came to 0.00348 ± 4.9e-05.

As to PKKAPVKPKAKSS [Unmod H1 variant P K K A P V K P K A K S S], the “peptide microarray binding signal” value amounted to 0.000685 ± 7.2e-06.

The target of a further assay is anti-H3K9me3 antibody ab8898. The description is as above. The following applies: peptide region: Unmod H1 variant; binder concentration: 1:2,000 dilution. The gist of the method:
as §1
TPKKASKPKKAAS [Unmod H1 variant T P K K A S K P K K A A S]: the “peptide microarray binding signal” value is 0.000181.

With KKAKKPKTVKAKP [Unmod H1 variant K K A K K P K T V K A K P], the “peptide microarray binding signal” value was 0.000151 ± 1.6e-06.

Regarding DSQIKLSIKRLVT [Unmod H1 variant D S Q I K L S I K R L V T], the “peptide microarray binding signal” value amounted to 0.000513 ± 9.7e-06.

For RLVTTGVLKQTKG [Unmod H1 variant R L V T T G V L K Q T K G], the “peptide microarray binding signal” value was found to be 0.00151 ± 8.2e-05.

For the molecule PKKAPVKPKAKSS [Unmod H1 variant P K K A P V K P K A K S S], the “peptide microarray binding signal” value came to 0.000362 ± 1.9e-05.

The same assay, now with this note: peptide region: Unmod H1 variant; binder concentration: 1:10,000 dilution.
With TPKKASKPKKAAS [Unmod H1 variant T P K K A S K P K K A A S], the “peptide microarray binding signal” value is 0.000519 ± 5.6e-06.

With KKAKKPKTVKAKP [Unmod H1 variant K K A K K P K T V K A K P], the “peptide microarray binding signal” value is 0.000634 ± 1.2e-05.

With DSQIKLSIKRLVT [Unmod H1 variant D S Q I K L S I K R L V T], the “peptide microarray binding signal” value came out at 0.00127 ± 2.5e-05.

As for RLVTTGVLKQTKG [Unmod H1 variant R L V T T G V L K Q T K G], the “peptide microarray binding signal” value was 0.001903 ± 1.8e-05.

As for PKKAPVKPKAKSS [Unmod H1 variant P K K A P V K P K A K S S], the “peptide microarray binding signal” value was 0.000865 ± 2.4e-05.
